According to ChEMBL document CHEMBL2218924, “A broad activity screen in support of a chemogenomic map for kinase signalling research and drug discovery” (Biochem J, 2013):

Tests used:
[1] = biological target: T1, Ephrin type-A receptor 3 (Homo sapiens) (UniProt P29320); conditions: at 10 µM
T1 sequence (whole entry): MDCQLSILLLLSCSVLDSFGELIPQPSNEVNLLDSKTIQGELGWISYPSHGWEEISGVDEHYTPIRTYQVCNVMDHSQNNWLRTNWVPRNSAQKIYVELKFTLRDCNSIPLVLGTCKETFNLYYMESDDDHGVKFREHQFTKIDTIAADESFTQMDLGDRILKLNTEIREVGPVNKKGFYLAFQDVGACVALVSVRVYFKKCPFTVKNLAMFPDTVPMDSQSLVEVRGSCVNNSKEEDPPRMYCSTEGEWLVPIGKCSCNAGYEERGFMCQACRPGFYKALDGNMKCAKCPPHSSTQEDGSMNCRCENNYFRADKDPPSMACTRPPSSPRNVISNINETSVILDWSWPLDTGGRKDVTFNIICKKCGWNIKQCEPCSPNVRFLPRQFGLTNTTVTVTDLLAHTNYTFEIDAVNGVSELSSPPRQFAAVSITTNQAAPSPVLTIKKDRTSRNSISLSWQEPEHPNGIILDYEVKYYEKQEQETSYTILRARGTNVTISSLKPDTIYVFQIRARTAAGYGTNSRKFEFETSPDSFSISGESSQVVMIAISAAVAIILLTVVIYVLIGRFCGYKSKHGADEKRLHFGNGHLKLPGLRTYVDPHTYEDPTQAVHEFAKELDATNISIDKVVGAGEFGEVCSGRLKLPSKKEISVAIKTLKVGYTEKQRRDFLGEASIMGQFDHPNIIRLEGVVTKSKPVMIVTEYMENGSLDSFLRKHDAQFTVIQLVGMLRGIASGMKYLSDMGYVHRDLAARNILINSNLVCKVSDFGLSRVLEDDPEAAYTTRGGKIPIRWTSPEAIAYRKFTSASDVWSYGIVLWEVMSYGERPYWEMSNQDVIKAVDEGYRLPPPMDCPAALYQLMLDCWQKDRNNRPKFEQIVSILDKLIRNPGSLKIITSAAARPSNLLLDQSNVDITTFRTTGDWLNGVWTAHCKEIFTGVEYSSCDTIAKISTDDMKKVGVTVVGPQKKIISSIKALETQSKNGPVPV

[2] = biological target: Ephrin type-A receptor 4 (Homo sapiens) (UniProt P54764); conditions: at 1 µM
[3] = biological target: Ephrin type-A receptor 4 (Homo sapiens) (UniProt P54764); conditions: at 10 µM
[4] = biological target: Ephrin type-A receptor 5 (Homo sapiens) (UniProt P54756); conditions: at 1 µM
[5] = biological target: Ephrin type-A receptor 5 (Homo sapiens) (UniProt P54756); conditions: at 10 µM
[6] = biological target: Ephrin type-A receptor 7 (Homo sapiens) (UniProt Q15375); conditions: at 1 µM
[7] = biological target: T2, Ephrin type-A receptor 8 (Homo sapiens) (UniProt P29322); conditions: at 10 µM
T2 sequence (whole entry): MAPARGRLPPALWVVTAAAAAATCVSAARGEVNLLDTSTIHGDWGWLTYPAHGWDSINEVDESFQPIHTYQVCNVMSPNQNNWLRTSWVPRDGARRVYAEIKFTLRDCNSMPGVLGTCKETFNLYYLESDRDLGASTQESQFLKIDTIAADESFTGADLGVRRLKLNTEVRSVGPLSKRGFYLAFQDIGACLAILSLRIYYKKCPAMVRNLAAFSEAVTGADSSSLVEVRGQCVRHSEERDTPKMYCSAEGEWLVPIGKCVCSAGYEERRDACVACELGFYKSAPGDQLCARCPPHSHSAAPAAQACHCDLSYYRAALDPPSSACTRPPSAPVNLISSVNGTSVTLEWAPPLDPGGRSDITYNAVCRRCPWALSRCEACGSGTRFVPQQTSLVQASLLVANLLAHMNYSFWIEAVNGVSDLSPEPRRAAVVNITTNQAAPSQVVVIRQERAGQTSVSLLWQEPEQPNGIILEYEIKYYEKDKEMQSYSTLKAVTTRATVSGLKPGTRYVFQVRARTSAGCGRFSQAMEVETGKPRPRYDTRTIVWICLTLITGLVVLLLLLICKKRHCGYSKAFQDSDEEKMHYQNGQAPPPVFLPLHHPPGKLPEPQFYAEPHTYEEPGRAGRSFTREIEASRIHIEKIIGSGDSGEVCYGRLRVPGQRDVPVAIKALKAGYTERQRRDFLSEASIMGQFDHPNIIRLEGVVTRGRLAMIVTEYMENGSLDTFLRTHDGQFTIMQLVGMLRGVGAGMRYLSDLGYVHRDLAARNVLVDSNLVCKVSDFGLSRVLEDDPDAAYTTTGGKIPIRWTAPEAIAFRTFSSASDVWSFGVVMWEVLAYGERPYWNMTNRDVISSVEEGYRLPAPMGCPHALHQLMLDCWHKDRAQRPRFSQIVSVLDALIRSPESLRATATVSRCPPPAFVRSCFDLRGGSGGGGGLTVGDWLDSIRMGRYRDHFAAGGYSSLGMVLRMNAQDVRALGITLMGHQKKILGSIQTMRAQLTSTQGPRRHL

[8] = biological target: T3, Ephrin type-B receptor 2 (Homo sapiens) (UniProt P29323); conditions: at 10 µM
T3 sequence (whole entry): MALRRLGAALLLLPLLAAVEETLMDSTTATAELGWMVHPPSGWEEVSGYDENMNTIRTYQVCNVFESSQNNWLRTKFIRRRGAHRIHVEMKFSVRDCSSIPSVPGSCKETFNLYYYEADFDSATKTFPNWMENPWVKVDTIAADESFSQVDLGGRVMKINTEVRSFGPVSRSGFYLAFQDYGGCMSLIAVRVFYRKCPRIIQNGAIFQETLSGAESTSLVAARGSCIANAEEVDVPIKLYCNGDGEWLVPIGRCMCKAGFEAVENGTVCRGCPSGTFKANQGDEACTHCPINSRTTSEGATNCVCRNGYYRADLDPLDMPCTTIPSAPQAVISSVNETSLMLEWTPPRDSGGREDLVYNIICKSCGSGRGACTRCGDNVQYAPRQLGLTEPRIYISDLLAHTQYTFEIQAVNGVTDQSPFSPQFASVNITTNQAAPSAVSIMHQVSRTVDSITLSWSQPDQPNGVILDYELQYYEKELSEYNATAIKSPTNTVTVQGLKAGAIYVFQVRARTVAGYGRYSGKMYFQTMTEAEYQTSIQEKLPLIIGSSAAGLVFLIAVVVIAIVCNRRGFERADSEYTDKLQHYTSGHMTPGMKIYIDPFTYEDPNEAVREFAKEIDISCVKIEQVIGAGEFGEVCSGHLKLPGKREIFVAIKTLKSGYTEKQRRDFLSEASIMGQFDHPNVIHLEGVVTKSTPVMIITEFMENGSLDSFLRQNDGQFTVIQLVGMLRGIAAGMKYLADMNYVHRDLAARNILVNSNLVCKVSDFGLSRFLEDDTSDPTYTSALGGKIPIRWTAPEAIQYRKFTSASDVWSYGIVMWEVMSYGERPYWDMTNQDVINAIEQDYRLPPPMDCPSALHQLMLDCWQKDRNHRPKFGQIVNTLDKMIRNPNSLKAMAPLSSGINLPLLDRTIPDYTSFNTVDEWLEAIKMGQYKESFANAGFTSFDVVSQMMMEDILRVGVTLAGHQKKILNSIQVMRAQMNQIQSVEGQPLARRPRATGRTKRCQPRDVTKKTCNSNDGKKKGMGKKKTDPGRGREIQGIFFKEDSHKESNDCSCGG

[9] = biological target: T4, Ephrin type-B receptor 3 (Homo sapiens) (UniProt P54753); conditions: at 1 µM
T4 sequence (whole entry): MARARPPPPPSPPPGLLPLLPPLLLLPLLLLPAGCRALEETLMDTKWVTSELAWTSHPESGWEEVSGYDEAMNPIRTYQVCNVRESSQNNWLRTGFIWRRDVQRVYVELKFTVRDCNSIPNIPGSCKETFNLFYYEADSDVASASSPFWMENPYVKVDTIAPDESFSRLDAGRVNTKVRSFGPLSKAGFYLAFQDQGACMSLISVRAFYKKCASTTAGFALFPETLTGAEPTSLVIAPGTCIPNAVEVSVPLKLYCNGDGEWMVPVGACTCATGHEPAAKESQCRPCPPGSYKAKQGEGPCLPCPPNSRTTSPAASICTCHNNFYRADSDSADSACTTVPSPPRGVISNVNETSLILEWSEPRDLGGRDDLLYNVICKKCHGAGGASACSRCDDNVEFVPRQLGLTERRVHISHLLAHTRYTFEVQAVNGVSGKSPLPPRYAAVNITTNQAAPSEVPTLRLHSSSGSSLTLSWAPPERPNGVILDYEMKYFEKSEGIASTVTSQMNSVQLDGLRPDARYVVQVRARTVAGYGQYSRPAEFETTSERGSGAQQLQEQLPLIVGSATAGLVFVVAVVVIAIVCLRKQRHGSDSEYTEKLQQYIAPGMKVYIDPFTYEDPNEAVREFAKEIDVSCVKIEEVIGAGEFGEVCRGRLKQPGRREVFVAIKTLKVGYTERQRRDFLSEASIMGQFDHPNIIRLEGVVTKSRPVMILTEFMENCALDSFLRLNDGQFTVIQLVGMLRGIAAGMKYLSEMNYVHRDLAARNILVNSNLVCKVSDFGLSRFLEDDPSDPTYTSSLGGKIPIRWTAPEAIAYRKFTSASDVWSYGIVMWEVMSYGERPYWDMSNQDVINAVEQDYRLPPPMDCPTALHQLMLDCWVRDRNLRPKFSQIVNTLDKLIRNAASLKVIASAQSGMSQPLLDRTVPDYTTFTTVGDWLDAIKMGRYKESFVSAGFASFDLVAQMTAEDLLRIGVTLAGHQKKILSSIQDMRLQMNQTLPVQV

[10] = biological target: T4, Ephrin type-B receptor 3 (Homo sapiens); conditions: at 10 µM
[11] = biological target: T5, Ephrin type-B receptor 4 (Homo sapiens) (UniProt P54760); conditions: at 1 µM
T5 sequence (whole entry): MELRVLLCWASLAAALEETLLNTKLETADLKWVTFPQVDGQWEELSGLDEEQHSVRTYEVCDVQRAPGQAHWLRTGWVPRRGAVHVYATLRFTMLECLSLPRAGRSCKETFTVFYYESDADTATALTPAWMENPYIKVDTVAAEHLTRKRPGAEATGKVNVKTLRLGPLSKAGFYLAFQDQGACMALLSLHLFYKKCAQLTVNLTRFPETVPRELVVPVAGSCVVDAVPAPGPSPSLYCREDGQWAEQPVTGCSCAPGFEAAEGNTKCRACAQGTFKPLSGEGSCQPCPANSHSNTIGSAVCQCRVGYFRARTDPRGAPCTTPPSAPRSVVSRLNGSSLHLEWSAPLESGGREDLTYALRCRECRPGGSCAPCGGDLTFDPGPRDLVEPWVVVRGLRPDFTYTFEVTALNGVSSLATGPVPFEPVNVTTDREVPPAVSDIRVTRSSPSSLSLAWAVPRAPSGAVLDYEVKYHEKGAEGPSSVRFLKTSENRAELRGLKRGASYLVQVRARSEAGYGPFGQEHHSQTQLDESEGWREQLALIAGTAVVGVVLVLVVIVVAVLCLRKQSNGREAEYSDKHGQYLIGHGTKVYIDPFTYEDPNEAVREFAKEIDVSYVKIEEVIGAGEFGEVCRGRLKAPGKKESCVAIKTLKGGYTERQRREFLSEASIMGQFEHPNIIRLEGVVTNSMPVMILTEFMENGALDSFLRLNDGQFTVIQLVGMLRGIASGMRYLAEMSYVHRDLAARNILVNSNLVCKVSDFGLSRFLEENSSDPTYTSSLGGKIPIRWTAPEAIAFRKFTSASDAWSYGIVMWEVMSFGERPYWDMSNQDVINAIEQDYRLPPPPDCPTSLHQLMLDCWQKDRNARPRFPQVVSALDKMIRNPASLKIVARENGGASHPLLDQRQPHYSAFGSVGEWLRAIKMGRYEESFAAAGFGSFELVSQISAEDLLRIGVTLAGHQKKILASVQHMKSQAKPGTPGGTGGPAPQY

[12] = biological target: T5, Ephrin type-B receptor 4 (Homo sapiens); conditions: at 10 µM
[13] = biological target: Receptor tyrosine-protein kinase erbB-4 (Homo sapiens) (UniProt Q15303); conditions: at 1 µM
[14] = biological target: Receptor tyrosine-protein kinase erbB-4 (Homo sapiens) (UniProt Q15303); conditions: at 10 µM
[15] = biological target: Focal adhesion kinase 1 (Homo sapiens) (UniProt Q05397); conditions: at 1 µM

Receptor tyrosine-protein kinase erbB-4 (Homo sapiens), sequence (Q15303 whole entry): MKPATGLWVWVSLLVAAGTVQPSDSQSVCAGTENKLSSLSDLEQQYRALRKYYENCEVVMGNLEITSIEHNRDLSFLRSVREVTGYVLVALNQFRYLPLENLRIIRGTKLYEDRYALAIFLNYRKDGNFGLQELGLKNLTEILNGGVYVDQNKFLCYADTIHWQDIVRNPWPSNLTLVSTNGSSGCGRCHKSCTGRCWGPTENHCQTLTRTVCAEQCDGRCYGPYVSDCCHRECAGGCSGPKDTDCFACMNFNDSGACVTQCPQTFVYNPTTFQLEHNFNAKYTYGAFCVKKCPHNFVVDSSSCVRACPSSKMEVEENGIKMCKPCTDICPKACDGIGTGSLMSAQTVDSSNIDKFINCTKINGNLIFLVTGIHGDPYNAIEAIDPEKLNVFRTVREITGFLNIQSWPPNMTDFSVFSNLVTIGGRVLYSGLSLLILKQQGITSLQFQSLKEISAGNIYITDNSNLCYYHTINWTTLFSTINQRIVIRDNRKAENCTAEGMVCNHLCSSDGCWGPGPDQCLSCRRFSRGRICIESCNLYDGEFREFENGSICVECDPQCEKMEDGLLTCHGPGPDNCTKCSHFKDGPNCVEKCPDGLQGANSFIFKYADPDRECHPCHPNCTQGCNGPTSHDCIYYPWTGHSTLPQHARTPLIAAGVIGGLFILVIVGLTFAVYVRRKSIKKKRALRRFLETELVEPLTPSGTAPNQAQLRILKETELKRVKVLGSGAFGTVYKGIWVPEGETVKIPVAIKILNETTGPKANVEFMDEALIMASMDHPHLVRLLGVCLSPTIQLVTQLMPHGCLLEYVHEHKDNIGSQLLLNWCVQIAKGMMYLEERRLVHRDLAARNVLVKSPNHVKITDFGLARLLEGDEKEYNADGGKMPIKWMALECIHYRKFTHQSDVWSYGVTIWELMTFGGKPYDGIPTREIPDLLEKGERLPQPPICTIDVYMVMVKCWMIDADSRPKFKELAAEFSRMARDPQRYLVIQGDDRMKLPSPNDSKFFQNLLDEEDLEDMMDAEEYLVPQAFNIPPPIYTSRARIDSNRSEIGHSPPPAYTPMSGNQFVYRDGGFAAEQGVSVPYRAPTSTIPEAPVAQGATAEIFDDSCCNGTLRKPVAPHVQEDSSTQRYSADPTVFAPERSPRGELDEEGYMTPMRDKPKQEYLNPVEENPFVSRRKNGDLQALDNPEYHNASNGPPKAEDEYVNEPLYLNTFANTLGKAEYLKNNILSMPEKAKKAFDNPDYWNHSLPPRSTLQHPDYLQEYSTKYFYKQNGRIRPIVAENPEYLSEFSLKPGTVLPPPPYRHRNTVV
Ephrin type-A receptor 5 (Homo sapiens), sequence (P54756 whole entry): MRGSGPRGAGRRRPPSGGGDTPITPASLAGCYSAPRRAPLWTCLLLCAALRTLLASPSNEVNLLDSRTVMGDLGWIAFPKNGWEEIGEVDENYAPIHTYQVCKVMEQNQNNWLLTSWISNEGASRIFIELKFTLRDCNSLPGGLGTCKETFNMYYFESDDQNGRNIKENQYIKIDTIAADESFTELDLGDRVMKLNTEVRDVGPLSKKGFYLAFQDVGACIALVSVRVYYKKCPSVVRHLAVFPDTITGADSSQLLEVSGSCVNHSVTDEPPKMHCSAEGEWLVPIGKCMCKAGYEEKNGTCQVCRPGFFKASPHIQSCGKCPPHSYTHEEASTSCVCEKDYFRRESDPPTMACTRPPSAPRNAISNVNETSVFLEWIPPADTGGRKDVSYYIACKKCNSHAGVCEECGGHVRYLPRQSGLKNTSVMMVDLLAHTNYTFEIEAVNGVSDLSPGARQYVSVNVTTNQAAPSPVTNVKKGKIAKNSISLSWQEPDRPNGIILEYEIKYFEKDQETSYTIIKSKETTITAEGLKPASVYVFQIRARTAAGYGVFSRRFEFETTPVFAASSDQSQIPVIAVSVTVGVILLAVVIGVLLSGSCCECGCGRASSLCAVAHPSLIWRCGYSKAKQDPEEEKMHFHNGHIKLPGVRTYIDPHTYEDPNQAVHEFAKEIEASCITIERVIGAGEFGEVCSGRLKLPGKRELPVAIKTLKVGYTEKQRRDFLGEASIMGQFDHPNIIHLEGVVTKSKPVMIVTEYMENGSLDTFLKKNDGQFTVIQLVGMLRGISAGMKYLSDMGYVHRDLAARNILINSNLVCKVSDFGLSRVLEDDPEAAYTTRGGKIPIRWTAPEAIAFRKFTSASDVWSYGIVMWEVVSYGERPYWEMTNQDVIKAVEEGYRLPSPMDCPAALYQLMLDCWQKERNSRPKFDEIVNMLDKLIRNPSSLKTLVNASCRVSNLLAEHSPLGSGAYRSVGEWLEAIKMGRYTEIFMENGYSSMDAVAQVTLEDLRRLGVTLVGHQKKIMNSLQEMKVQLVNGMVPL
Ephrin type-A receptor 4 (Homo sapiens), sequence (P54764 whole entry): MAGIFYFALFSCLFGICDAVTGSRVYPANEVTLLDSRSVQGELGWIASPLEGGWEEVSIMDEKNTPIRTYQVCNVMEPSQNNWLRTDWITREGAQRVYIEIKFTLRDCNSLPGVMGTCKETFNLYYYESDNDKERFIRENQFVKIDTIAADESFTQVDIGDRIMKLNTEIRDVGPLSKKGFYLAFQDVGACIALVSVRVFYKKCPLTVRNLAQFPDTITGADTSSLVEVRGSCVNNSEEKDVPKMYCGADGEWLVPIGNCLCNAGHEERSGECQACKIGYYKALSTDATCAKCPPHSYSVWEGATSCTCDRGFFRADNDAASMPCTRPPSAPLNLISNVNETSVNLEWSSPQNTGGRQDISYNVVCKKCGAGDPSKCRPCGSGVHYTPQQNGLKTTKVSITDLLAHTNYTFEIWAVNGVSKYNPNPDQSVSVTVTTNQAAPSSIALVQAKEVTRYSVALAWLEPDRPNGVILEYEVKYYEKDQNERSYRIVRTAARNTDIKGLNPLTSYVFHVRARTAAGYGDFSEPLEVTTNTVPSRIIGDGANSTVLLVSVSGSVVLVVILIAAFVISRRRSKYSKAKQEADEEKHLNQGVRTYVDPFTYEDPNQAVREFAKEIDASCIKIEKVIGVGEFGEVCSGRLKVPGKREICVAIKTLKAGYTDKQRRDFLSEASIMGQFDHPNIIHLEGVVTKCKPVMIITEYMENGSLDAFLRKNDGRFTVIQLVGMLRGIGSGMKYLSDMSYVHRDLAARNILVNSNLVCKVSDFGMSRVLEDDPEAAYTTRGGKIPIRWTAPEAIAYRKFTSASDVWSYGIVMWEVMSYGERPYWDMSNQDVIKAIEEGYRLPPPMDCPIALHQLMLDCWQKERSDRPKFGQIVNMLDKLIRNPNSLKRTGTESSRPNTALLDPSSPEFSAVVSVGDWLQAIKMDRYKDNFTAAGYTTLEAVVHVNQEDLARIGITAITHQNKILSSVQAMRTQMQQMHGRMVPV
Ephrin type-A receptor 7 (Homo sapiens), sequence (Q15375 28-998 limits assumed): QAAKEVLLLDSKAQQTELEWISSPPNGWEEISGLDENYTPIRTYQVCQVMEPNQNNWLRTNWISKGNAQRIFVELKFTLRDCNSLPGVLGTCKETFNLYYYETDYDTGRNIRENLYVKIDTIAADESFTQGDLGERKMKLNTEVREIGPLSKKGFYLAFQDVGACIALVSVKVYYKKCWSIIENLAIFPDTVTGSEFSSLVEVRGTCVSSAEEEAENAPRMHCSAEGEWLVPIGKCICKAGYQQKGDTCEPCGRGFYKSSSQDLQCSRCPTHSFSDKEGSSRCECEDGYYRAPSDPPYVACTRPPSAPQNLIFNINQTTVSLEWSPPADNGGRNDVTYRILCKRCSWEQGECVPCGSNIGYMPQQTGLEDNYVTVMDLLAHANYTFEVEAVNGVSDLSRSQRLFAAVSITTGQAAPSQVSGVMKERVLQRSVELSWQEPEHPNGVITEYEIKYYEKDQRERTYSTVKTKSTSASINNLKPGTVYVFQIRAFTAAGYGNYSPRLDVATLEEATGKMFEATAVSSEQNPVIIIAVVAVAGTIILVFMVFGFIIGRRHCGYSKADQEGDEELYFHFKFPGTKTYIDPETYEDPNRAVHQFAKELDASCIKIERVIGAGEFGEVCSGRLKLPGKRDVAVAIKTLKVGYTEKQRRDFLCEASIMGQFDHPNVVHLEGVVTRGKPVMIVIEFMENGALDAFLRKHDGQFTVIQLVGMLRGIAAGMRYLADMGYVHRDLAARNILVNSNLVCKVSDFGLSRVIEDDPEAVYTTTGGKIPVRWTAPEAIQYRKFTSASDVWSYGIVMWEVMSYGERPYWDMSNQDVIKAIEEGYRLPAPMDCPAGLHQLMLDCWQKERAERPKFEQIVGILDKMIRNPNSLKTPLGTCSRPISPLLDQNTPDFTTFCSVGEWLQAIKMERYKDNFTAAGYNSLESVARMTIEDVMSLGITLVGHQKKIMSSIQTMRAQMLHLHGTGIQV

## Nc1ncnc2[nH]nc(Nc3ccc(F)cc3)c12
[1]
  residual activity: 42%
[2]
  residual activity: 111%
[3]
  residual activity: 77%
[4]
  residual activity: 82%
[5]
  residual activity: 34%
[6]
  residual activity: 105%
[7]
  residual activity: 43%
[8]
  residual activity: 9%
[9]
  residual activity: 123% (inactive)
[10]
  residual activity: 107%
[11]
  residual activity: 42%
[12]
  residual activity: 6%
[13]
  residual activity: 18%
[14]
  residual activity: 11%
[15]
  residual activity: 109%
